This is part of a sample that, as a whole, favours compounds with a hit. Of some 83,000 tested, about 20% had one in any assay.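 48-hour exposure, single concentration, 96-well plates; percent growth endpoint where 0 means no net growth. Active: below 10.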 Activity calls are given as the source filed them.
Tests used:
Test in all cases: NCI-60 one-dose screen, 48 h (100 = growth as untreated, 0 = no growth, -100 = all killed)
Conditions in all cases: 10 µM unless noted
[1] = tested on: RPMI-8226 leukemia
[2] = tested on: OVCAR-8 ovarian
[3] = tested on: OVCAR-5 ovarian
[4] = tested on: OVCAR-4 ovarian
[5] = tested on: SK-OV-3 ovarian
[6] = tested on: IGROV1 ovarian
[7] = tested on: OVCAR-3 ovarian
[8] = tested on: HS 578T breast
[9] = tested on: NCI/ADR-RES ovarian
[10] = tested on: T-47D breast
[11] = tested on: BT-549 breast
[12] = tested on: MDA-MB-435 melanoma
[13] = tested on: SW-620 colon
[14] = tested on: MCF7 breast
[15] = tested on: HCT-116 colon
[16] = tested on: HCC-2998 colon
[17] = tested on: KM12 colon

Measured: growth

CCCCCCN(CCCCCC)c1ccc(/C=C2/SC(=O)NC2=O)c(C)c1
inactive: [1] 65.5% | [2] 80.6% | [3] 109% | [4] 69.6% | [5] 96.5% | [6] 83.6% | [7] 86.7% | [8] 86.8% | [9] 86.7% | [10] 77.2% | [11] 98.3% | [12] 82.1% | [13] 88.6% | [14] 79.2% | [15] 63.7% | [16] 67.4% | [17] 80.3%

CCOC(=O)Cn1c(=O)c2c(c3ccccc3n2C)n2nnc(-c3ccccc3)c12
inactive: [1] 136% | [2] 106% | [3] 70.9% | [4] 104% | [5] 103% | [6] 68.7% | [7] 109% | [8] 107% | [9] 102% | [10] 104% | [11] 114% | [12] 113% | [13] 109% | [14] 75.1% | [15] 90% | [16] 109% | [17] 104%

CC(=O)N1CCN(c2ccc(OCC3CO[C@](Cn4ccnc4)(c4ccc(Cl)cc4Cl)O3)cc2)CC1 (some centres not stated)
inactive: [1] 43.8% | [2] 83.9% | [3] 91.3% | [4] 67.6% | [5] 95.5% | [6] 80.2% | [7] 99% | [8] 102% | [9] 84.4% | [10] 51.1% | [11] 54.7% | [12] 94% | [13] 104% | [14] 86.4% | [15] 68.4% | [16] 85.5% | [17] 87%

Cc1ccc(/C=C2\Oc3ccc(O)c(O)c3C2=O)cc1
inactive: [1] 51.1% | [2] 44.5% | [3] 68.5% | [4] 43.7% | [5] 63.6% | [6] 38.1% | [7] 11.7% | [8] 62.5% | [9] 45.1% | [10] 47.3% | [11] 43.1% | [12] 82.4% | [13] 30.7% | [14] 31.6% | [15] 17.8% | [16] 70.2% | [17] 77%

O=c1ccc(N=Nc2ccc([N+](=O)[O-])cc2)ccc1O
active: [2] 9.9% | [7] 8.96% | [9] -1.1% | [14] 7.16%
inactive: [1] 22.4% | [3] 48.5% | [4] 29.6% | [5] 78.6% | [6] 21.4% | [8] 34.8% | [10] 16.8% | [11] 97.3% | [12] 21.8% | [13] 15.4% | [15] 32.3% | [16] 22.3% | [17] 16.7%

COc1ccc(-c2ncnc3c2ncn3CC#CCCl)cc1
inactive: [1] 34.7% | [2] 65.3% | [3] 97.7% | [4] 51.1% | [5] 85.8% | [6] 46.2% | [7] 53.4% | [8] 107% | [9] 56.2% | [10] 53.1% | [11] 50.1% | [12] 40.2% | [13] 48.9% | [14] 35.7% | [15] 52.5% | [16] 84.8% | [17] 72.6%

CC(=O)O.CN1[CH-]N(Cc2ccc(C#N)cc2)c2ccccc21.[Ag+]
inactive: [1] 88.8% | [2] 101% | [3] 117% | [4] 112% | [5] 120% | [6] 111% | [7] 116% | [8] 103% | [9] 109% | [10] 69.7% | [11] 102% | [12] 106% | [13] 57.9% | [14] 97% | [15] 105% | [16] 113% | [17] 86.9%

COc1ccc(NC(=O)n2nc(/C=C\c3ccc(O)c(OC)c3)cc2/C=C\c2ccc(O)c(OC)c2)cc1
active: [12] -36.3% | [15] 9.13%
inactive: [1] 21.3% | [2] 32.8% | [3] 62.3% | [4] 51.5% | [5] 60.7% | [6] 34.4% | [7] 13.6% | [8] 28.7% | [9] 23.9% | [10] 34.8% | [11] 31.4% | [13] 27.1% | [14] 15.6% | [16] 74.9% | [17] 17.9%

Cc1ncc(C(=O)Nc2ccc(CN3CCN(C)CC3)c(C(F)(F)F)c2)cc1C#Cc1ccc(N)nc1
inactive: [2] 19.8% | [3] 10.4% | [4] 12% | [5] 16.7% | [7] 18.6% | [10] 18.6% | [11] 15.3% | [16] 25.5%
active: [1] 1.1% | [6] -25% | [8] -20% | [9] 9.79% | [12] -59% | [13] -2.48% | [14] 4.46% | [15] -31.3% | [17] 2.86%

S=C(c1cccs1)N1CCN(c2cccc(Cl)c2)CC1
inactive: [1] 86.3% | [2] 104% | [3] 97.2% | [4] 101% | [5] 107% | [6] 89.9% | [7] 106% | [8] 120% | [9] 104% | [10] 82.6% | [11] 59.3% | [12] 108% | [13] 103% | [14] 96.9% | [15] 83.9% | [16] 110% | [17] 102%

CCOC(=O)/C=C1\S/C(=N\Nc2ccc([N+](=O)[O-])cc2[N+](=O)[O-])N(Cc2ccccc2)C1=O
inactive: [2] 73.4% | [3] 95% | [4] 69.2% | [5] 104% | [6] 88.5% | [7] 83.5% | [8] 84.3% | [9] 75.2% | [10] 56% | [11] 109% | [12] 98.2% | [13] 70.9% | [14] 72.8% | [15] 75.3% | [16] 93% | [17] 97.5%
active: [1] 7.78%

CCCCN(C)N=Nc1ccc(C(N)=O)cc1
inactive: [1] 114% | [2] 107% | [3] 99.2% | [4] 107% | [5] 121% | [6] 89.1% | [7] 103% | [8] 101% | [9] 106% | [10] 113% | [11] 112% | [12] 84.5% | [13] 104% | [14] 94% | [15] 107% | [16] 101% | [17] 107%

OC(COc1ccccc1)CN1CCN(c2ccc(Cl)cc2)CC1 (configuration not stated)
inactive: [1] 95.1% | [2] 93.9% | [3] 111% | [4] 97.6% | [5] 102% | [6] 124% | [7] 100% | [8] 100% | [9] 101% | [10] 102% | [11] 101% | [12] 121% | [13] 98.7% | [14] 102% | [15] 92.6% | [16] 109% | [17] 98%

Cc1nc(/N=C(\N)NC(=O)Nc2ccccc2Cl)sc1C
active: [1] 8.06% | [12] -25.6%
inactive: [2] 33.9% | [3] 51.3% | [4] 55.1% | [5] 45.4% | [6] 42.8% | [7] 12.1% | [8] 13.5% | [9] 15.7% | [10] 34.7% | [11] 69.3% | [13] 36.3% | [14] 23.6% | [15] 28.5% | [16] 33.4% | [17] 40.3%

CCOC(=O)c1c(C)oc2ncnc(N3CCN(C(=O)COc4ccc(C(C)(C)C)cc4)CC3)c12
inactive: [1] 44.9% | [2] 81.5% | [3] 96.8% | [4] 74.4% | [5] 85.4% | [6] 73.7% | [7] 98.4% | [8] 78.8% | [9] 73.6% | [10] 47.7% | [11] 54.3% | [12] 99.8% | [13] 99.8% | [14] 83% | [15] 75.2% | [16] 104% | [17] 89.9%

C=C(C)[C@@H]1CC[C@]2(N=C=O)CC[C@]3(C)[C@H](CC[C@@H]4[C@@]5(C)Cc6c([nH]c7ccccc67)C(C)(C)[C@@H]5CC[C@]43C)[C@@H]12
inactive: [1] 18.8% | [2] 70.7% | [3] 92.9% | [4] 72.7% | [5] 89.4% | [6] 84.3% | [7] 89.2% | [8] 92% | [9] 83.5% | [10] 62.4% | [11] 84.3% | [12] 86.4% | [13] 78% | [14] 39.5% | [15] 11.6% | [16] 98.4% | [17] 70.5%
